The text below walks through data of ChEMBL document CHEMBL1157539, “Thousands of chemical starting points for antimalarial lead identification” (Nature, 2010).

Structures are written as SMILES.

The test system of this experiment is HepG2. As to the kind of experiment: GSK_TCMDC: Percent inhibition of human HepG2 cell line. Test compounds present at 10uM. The format is functional.
`O=C1NC(=O)C(c2ccc(Cl)cc2)=C1Nc1cccc(S(=O)(=O)C(F)(F)F)c1` had an Inhibition of 1%. `CCOC(=O)c1cncc(/C=C/c2cc(C)cnc2N)c1`: the Inhibition came out at 4%. Then `COc1ccccc1-n1c(SCC(=O)Nc2ccccc2F)nc2cccnc21`, with 0%; and `CCNc1cc(C(=O)N[C@@H](Cc2ccccc2)[C@H](O)CN[C@@H]2CCc3ccccc32)cc(N2CCCC2=O)c1`, with 0%. On to `Cc1cc(-c2nc3cc(C(=N)N)ccc3[nH]2)c(C)cc1-c1nc2cc(C(=N)N)ccc2[nH]1.Cl`, for which the Inhibition is reported as 0%. `CC(=O)Nc1ncc(C(=O)Nc2cccc(-c3ccc(-c4nc5ccccc5[nH]4)cc3)c2)s1` displayed an Inhibition of 12%. Then `CCOC(=O)c1nc(-c2ccccc2)[nH]c1NC(=S)NC1CCCCC1`, with 6%; and `Cc1cc(NC(=O)NCCN2CCC(NC(=O)c3cccc(Br)c3)C2)c2ccccc2n1.O=C(O)C(F)(F)F` (configuration not stated), with 0%. Then `O=C(Nc1ccccc1C(F)(F)F)Nc1nn(Cc2c(F)cccc2Cl)cc1Br`, with 0%.

Molecule `COc1ccc2nccc([C@@H](O)CN3CCC(NCCNc4ccccn4)CC3)c2c1.O=C(O)C(=O)O` came in with an Inhibition of 18%. The figure for `CC(=O)Nc1ccc(CN2CCc3ccc(NS(=O)(=O)c4cccc(OCc5ccc(Cl)cc5)c4)cc3CC2)s1` is 23%; for `CN1CCCN(Cc2cccc(-c3ccc(NC(=O)c4ccc(Cl)cc4)cc3)c2)CC1.O=C(O)C(F)(F)F` it is 31%; for `O=C(Nc1ccc(-c2nc3ccccc3[nH]2)cc1)c1ccc(S(=O)(=O)N2CCc3ccccc32)cc1` it is 32%.

For `COc1ccc(Cl)cc1N1CCN(CCCNC(=O)c2ccc(-c3nc4cc(Cl)c(F)cc4[nH]3)c(F)c2)CC1`, the Inhibition is 21%. Then `O=C(Nc1nc(-c2cc(F)ccc2F)cs1)c1cncc(Br)c1`, with 16%. The figure for `CCN(CC)CCN(Cc1ccc(-c2ccc(C(F)(F)F)cc2)cc1)C(=O)Cn1c(CCc2cccc(F)c2F)nc(=O)c2sccc21.O=C(O)C(O)C(O)C(=O)O` is 70%; for `COc1ccc2[nH]c(C)cc(=NN=Cc3ccccc3)c2c1` it is 4%; for `O=C1c2ccccc2C(=O)N1c1ccc(S(=O)(=O)N2CCOCC2)cc1` it is 0%. The figure for `Cc1noc(C)c1-c1cccc(CNCc2ccc(-c3cccc(-c4nc5cc(F)ccc5[nH]4)c3)cc2)c1.O=C(O)C(F)(F)F` is 37%. For `CCC[C@@H]([C@@H](CC1CCCCC1)C(=O)N[C@H](C(=O)Nc1nccs1)[C@H](C)O)N(O)C=O`, the Inhibition stood at 0%. Molecule `CN(C)c1ccc(/N=C2/N/C(=N/c3ccc(N(C)C)cc3)c3ccccc32)cc1` showed an Inhibition of 23%. Then `COc1ccc2c(=NN=CC=Cc3ccccc3)cc(C)[nH]c2c1`, with 18%; and `O=C(O[C@@H]1CN[C@H](C#Cc2cc3ncnc(Nc4ccc5c(cnn5Cc5cccc(F)c5)c4)c3s2)C1)N1CCCC1`, with 9%. Then `Cc1cc(NC(=O)Nc2ccc(C(C)(C)C)cc2)c2ccccc2n1`, with 0%; and `Nc1nc(N)c2c(ccc3c2ccn3Cc2ccccc2)n1`, with 64%; and `COc1ccc(N2CCN(CCCCNC(=O)c3ccc(NC(=O)c4ccc(OC(F)(F)F)cc4)cc3)CC2)c(OC)c1`, with 36%. Then `CCCCNc1nccc2ccc(-c3ccncc3)cc12`, with 6%; and `C=CCc1ccc(C2CCN(CCCCNC(=O)c3ccc(NC(=O)c4ccc(Cl)cc4)cc3)CC2)cc1`, with 27%; and `Cc1cccc2nc(-c3ccc(-c4ccc(CNCCCN5CCCC5=O)cc4)cc3)[nH]c12.O=C(O)C(F)(F)F`, with 7%. Turning to `CCCOc1ccc(-c2nonc2NC(=O)c2cccc(OC)c2)cc1OCCC`, the Inhibition is 18%. The figure for `N#Cc1ccc(NC(=O)c2ccc(C(=O)NCCCCN3CCC(c4ccc5c(c4OCCOC4CCCCO4)CCCC5)CC3)cc2)cc1` (configuration not stated) is 72%.

Take `COc1ccccc1-c1cccc(CNC2CCN(CC3Cn4c(=O)ccc5ccc(F)c3c54)CC2)c1.O=C(O)C(F)(F)F` (configuration not stated): the Inhibition is reported as 30%. The figure for `C[C@H](Cc1ccc(C[C@@H](C)NC[C@H](O)c2cccc(Cl)c2)cc1)NC[C@H](O)COc1ccccc1.Cl` is 99%; for `CC(C)Oc1ccc(N2CCN(CCCCNC(=O)c3ccc(NC(=O)c4ccc(Cl)cc4)cc3)CC2)c(OC(C)C)c1` it is 31%; for `COc1ccc(CCNCCCCCNCCc2ccc(Cl)cc2)cc1OC.Cl` it is 32%. The molecule `Cl.N=C(N)c1ccc(OCc2cccc(COc3ccc(C(=N)N)cc3I)c2)c(I)c1` registered an Inhibition of 7%. Then `CCCCN(CCCC)CC(O)c1cc(-c2ccc(Cl)cc2)nc2c(Cl)cc(Cl)cc12.Cl` (configuration not stated), with 0%.

What is called Inhibition is how much of the control response was suppressed. A lower Inhibition goes with a weak effect.
